# Laboratory results from PubChem BioAssay (NCATS).
# Records with an inconclusive call do not appear. A number with no mark means an inactive call. The source made the active and inactive calls. Calls come from the whole dose curve; as a rule, active = well fitted curve in the direction sought with a large enough effect; inconclusive = small, poorly fitted or top-dose-only effect, or another doubt; inactive = no such curve, though single readings can be large; an effect the other way counts as inactive or inconclusive.
# Columns and labels:
# [1] = qHTS of pediatric cancer cell lines to identify multiple opportunities for drug repurposing: Confirmatory screen for TC32 cells (AID 1347118);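 note: cells exposed to compound for 48 h before the read; nearly all actives have a fitted effect of over 65% in size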; note: potency is the fitted concentration of half-maximal effect; for activity change, negative = cytotoxicity: % is set by controls: 0 for no effect and ±100 for the full control effect
# Method in brief: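 qHTS, TC32, 48 h drug treatment, CellTiter-Glo luminescence as a proxy for metabolically active cells; primary top concentration 46 µM (MIPE 11-pt, NPC 8-pt); confirmatory 11-pt.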
# [2] = qHTS of pediatric cancer cell lines to identify multiple opportunities for drug repurposing: Confirmatory screen for MG 63 (6-TG R) cells (AID 1347119); note: nearly all actives have a fitted effect of over 55% in size; note: potency is the fitted concentration of half-maximal effect;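 for activity change, negative = cytotoxicity: plate controls were DMSO neutral control for no effect and bortezomib for full effect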
# Method in brief: (§1)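 Cells (500-1,000/well) in growth media were settled 5 h at 37 degrees C, then given compounds for 48 h. Viability was read as CellTiter-Glo luminescence. Primary runs used MIPE at 11 points (0.78 nM-46 µM) and NPC at 8 points (0.59 nM-46 µM); follow-ups used 11 points.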
# [3] = qHTS of pediatric cancer cell lines to identify multiple opportunities for drug repurposing: Confirmatory screen for control Hh wild type fibroblast cells (AID 1347121); note: nearly all actives have a fitted effect of over 70% in size; note: potency is the fitted concentration of half-maximal effect;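 for activity, negative = cytotoxic: plate controls were DMSO for no effect and bortezomib for full effect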
# Method in brief: as §1
# [4] = qHTS of pediatric cancer cell lines to identify multiple opportunities for drug repurposing: Confirmatory screen for U-2 OS cells (AID 1347122); note: nearly all actives have a fitted effect of over 65% in size; note: potency is the fitted concentration of half-maximal effect;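 for activity change, negative = cytotoxicity: plate controls were DMSO for no effect and bortezomib for full effect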
# Method in brief: as §1
# [5] = qHTS of pediatric cancer cell lines to identify multiple opportunities for drug repurposing: Confirmatory screen for Rh41 cells (AID 1347123);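 note: 48 h compound exposure; nearly all actives have a fitted effect of over 60% in size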; note: potency is the fitted concentration of half-maximal effect;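 for activity change, negative = cytotoxic: plate controls were DMSO for no effect and bortezomib for full effect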
# Method in brief: as §1
# [6] = qHTS of pediatric cancer cell lines to identify multiple opportunities for drug repurposing: Confirmatory screen for Rh18 cells (AID 1347125); note: nearly all actives have a fitted effect of over 55% in size; note: potency is the fitted concentration of half-maximal effect; for activity change, negative = cytotoxic: % is set by controls: 0 for no effect and ±100 for the full control effect
# Method in brief: as §1
# [7] = qHTS of pediatric cancer cell lines to identify multiple opportunities for drug repurposing: Confirmatory screen for Rh30 cells (AID 1347126); note: nearly all actives have a fitted effect of over 55% in size; note: potency is the fitted concentration of half-maximal effect; for activity change, negative = cytotoxic: % is set by controls: 0 for no effect and ±100 for the full control effect
# Method in brief: as §1
# [8] = qHTS of pediatric cancer cell lines to identify multiple opportunities for drug repurposing: Confirmatory screen for Saos-2 cells (AID 1347127); note: nearly all actives have a fitted effect of over 60% in size; note: potency is the fitted concentration of half-maximal effect;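 for activity change, negative = cytotoxic: plate controls were DMSO for no effect and bortezomib for full effect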
# Method in brief: as §1
# [9] = qHTS of pediatric cancer cell lines to identify multiple opportunities for drug repurposing: Confirmatory screen for OHS-50 cells (AID 1347128);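 note: compound exposure lasted 48 h at 37 degrees C; nearly all actives have a fitted effect of over 55% in size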; note: potency is the fitted concentration of half-maximal effect; for activity change, negative = cytotoxic: % is set by controls: 0 for no effect and ±100 for the full control effect
# Method in brief: as §1
# [10] = target: N-terminal Xaa-Pro-Lys N-methyltransferase 1 (Homo sapiens) (UniProt Q9BV86); assay: qHTS Assay for Inhibitors of N-terminal methyltransferase 1 (NTMT1): LOPAC validation of the NTMT1 SAHH-coupled ThioGlo3 Assay (AID 1347143);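 note: SAH from peptide methylation measured as thiol fluorescence via SAHH coupling and ThioGlo3; % is set by controls: 0 for no effect and ±100 for the full control effect; nearly all actives have a fitted effect of over 70% in size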
# Method in brief: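 In this qHTS pilot against the LOPAC set, 125nM NTMT1 met compounds tested at multiple concentrations, and fluorescence was normalized to background.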
# Chain of N-terminal Xaa-Pro-Lys N-methyltransferase 1 (Homo sapiens) (Q9BV86 whole entry, looked up): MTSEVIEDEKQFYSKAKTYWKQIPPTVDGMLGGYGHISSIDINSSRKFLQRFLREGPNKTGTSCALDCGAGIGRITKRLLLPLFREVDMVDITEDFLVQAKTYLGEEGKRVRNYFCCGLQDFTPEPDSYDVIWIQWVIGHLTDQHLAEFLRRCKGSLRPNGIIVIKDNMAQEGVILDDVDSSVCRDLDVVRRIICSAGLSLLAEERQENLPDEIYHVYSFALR
smiles,measurement,setting,value
CCN1/C(=C/C=C/c2sc3ccccc3[n+]2CC)Sc2ccccc21,Potency,[1],1040 nM (active)
same,Potency,[2],465 nM (active)
same,Potency,[3],465 nM (active)
same,Potency,[4],811 nM (active)
same,Potency,[5],512 nM (active)
same,Potency,[6],5220 nM (active)
same,Potency,[7],inactive
same,Potency,[8],4140 nM (active)
same,Potency,[9],5850 nM (active)
Nc1nc(Cl)nc2c1ncn2[C@@H]1O[C@H](CO)[C@@H](O)[C@@H]1F,Potency,[1],369 nM (active)
same,Potency,[2],522 nM (active)
same,Potency,[3],inactive
same,Potency,[4],inactive
same,Potency,[7],5220 nM (active)
same,Potency,[8],465 nM (active)
CCN(CC)CCOc1ccc2c(c1)C(=O)c1cc(OCCN(CC)CC)ccc1-2,Potency,[1],9270 nM (active)
same,Potency,[2],inactive
same,Potency,[3],inactive
same,Potency,[4],inactive
same,Potency,[5],23300 nM (active)
same,Potency,[8],inactive
CCOC(=O)[C@H](CCc1ccccc1)N[C@@H](C)C(=O)N1[C@H](C(=O)O)C[C@H]2CCCC[C@@H]21,outcome,[10],inactive
CCCCCCCCCCC[C@@H](C[C@@H]1OC(=O)[C@H]1CCCCCC)OC(=O)[C@H](CC(C)C)NC=O,Potency,[2],inactive
same,Potency,[3],inactive
same,Potency,[4],inactive
same,Potency,[5],4650 nM (active)
same,Potency,[6],inactive
same,Potency,[7],inactive
same,Potency,[8],inactive
same,Potency,[9],inactive
C[C@@]12C(=O)OC(=O)[C@]1(C)C1CCC2O1,Potency,[1],3290 nM (active)
same,Potency,[2],2080 nM (active)
same,Potency,[4],2930 nM (active)
same,Potency,[5],2080 nM (active)
same,Potency,[6],3290 nM (active)
same,Potency,[7],3690 nM (active)
same,Potency,[8],2930 nM (active)
same,Potency,[9],4650 nM (active)
CCN[C@@H]1C[C@H](N)[C@@H](OC2OC(CN)=CCC2N)[C@H](O)[C@H]1O[C@H]1OC[C@](C)(O)[C@H](NC)[C@H]1O (some centres undefined),Potency,[1],inactive
same,"activity change, negative = cytotoxicity",[2],-17.7% [at 0.556 µM]
same,"activity, negative = cytotoxic",[3],8.41% [at 0.556 µM]
same,outcome,[4],inactive [at 0.556 µM]
same,"activity change, negative = cytotoxic",[5],13.6% [at 0.556 µM]
same,"activity change, negative = cytotoxic",[6],4.31% [at 0.556 µM]
same,"activity change, negative = cytotoxic",[7],25.4% [at 0.556 µM]
same,"activity change, negative = cytotoxic",[8],11.1% [at 0.556 µM]
same,"activity change, negative = cytotoxic",[9],3.87% [at 0.556 µM]
CN=C(N)NCCC[C@H](N)C(=O)O,outcome,[10],inactive
O=[N+]([O-])c1ccc(/C=N\O)o1,Potency,[1],3290 nM (active)
same,Potency,[3],inactive
same,Potency,[4],4140 nM (active)
same,Potency,[5],5850 nM (active)
same,Potency,[6],inactive
same,Potency,[7],1170 nM (active)
same,Potency,[9],inactive
CC1CCc2c(N3CCC(O)CC3)c(F)cc3c(=O)c(C(=O)O)cn1c23 (centres undefined),Potency,[3],inactive
same,Potency,[4],inactive
same,Potency,[5],18500 nM (active)
same,Potency,[7],inactive
O=C(CCCN1CC=C(n2c(=O)[nH]c3ccccc32)CC1)c1ccc(F)cc1,Potency,[2],inactive
same,Potency,[3],inactive
same,Potency,[5],18500 nM (active)
same,Potency,[6],inactive
same,Potency,[7],inactive
same,Potency,[8],inactive
same,Potency,[9],inactive
CCCCCCCCCCCCOCCOCCOCCOCCOCCOCCOCCOCCOCCO,Potency,[4],14700 nM (active)
same,Potency,[6],inactive
same,Potency,[7],inactive
same,Potency,[8],inactive
same,Potency,[9],inactive
COc1ccc(C(=O)c2ccccc2)c(O)c1,Potency,[2],inactive
same,Potency,[3],inactive
same,Potency,[5],inactive
same,Potency,[6],inactive
same,Potency,[7],inactive
same,Potency,[8],inactive
same,Potency,[9],inactive
C[C@H]1O[C@@H](O[C@H]2CC[C@@]3(C)[C@H](CC[C@@H]4[C@@H]3C[C@@H](O)[C@]3(C)[C@@H](C5=CC(=O)OC5)CC[C@]43O)C2)C[C@H](O)[C@@H]1O[C@H]1C[C@H](O)[C@H](O[C@H]2C[C@H](O)[C@H](O[C@@H]3O[C@H](CO)[C@@H](O)[C@H](O)[C@H]3O)[C@@H](C)O2)[C@@H](C)O1,Potency,[1],233 nM (active)
same,Potency,[2],293 nM (active)
same,Potency,[4],293 nM (active)
same,Potency,[5],147 nM (active)
same,Potency,[7],414 nM (active)
same,Potency,[8],928 nM (active)
same,Potency,[9],293 nM (active)
O=C(Oc1cccc2cccnc12)c1ccccc1,Potency,[2],inactive
same,Potency,[3],inactive
same,Potency,[4],inactive
same,Potency,[5],8270 nM (active)
same,Potency,[7],inactive
NC(N)=NCc1cccc(I)c1,outcome,[10],inactive
NC(N)=NN=C(/C=C/c1ccc([N+](=O)[O-])o1)/C=C/c1ccc([N+](=O)[O-])o1,Potency,[4],inactive
same,Potency,[5],1650 nM (active)
same,Potency,[6],4650 nM (active)
same,Potency,[7],2080 nM (active)
same,Potency,[9],5220 nM (active)
C=C[C@@]1(C)CC(=O)[C@]2(O)[C@@]3(C)[C@@H](O)CCC(C)(C)[C@@H]3[C@H](O)[C@H](OC(C)=O)[C@@]2(C)O1,Potency,[3],inactive
same,Potency,[4],inactive
same,Potency,[5],inactive
